Consider 8 compounds from PubChem BioAssay (Tox21).

A number with no mark means an inactive call. Inconclusive results are not listed. Calls of active or inactive are those of the source. Unless noted, the call rests on the fitted dose curve; in most records, active means well fitted curve in the direction sought with a large enough effect in the repeat runs; inconclusive means weak or mixed curves; inactive means no such curve, though single readings can be large; an effect the other way counts as inactive or inconclusive.

Test [1] is described as follows: qHTS assay to test for compound auto fluorescence at 535 nm (green) in HEK293 cells (AID 720680). (qHTS replaces the single test concentration by a dilution series.)
Test [2] can be described thus: qHTS assay to test for compound auto fluorescence at 460 nm (blue) in HEK293 cell free culture (AID 720681). The essentials: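 Compounds were added to cell-free DMEM with 10% FBS and fluorescence read directly. The blue channel used 405 nm excitation and 460 nm emission, with triamterene as the reference fluorophore.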
Test [3] in a line: qHTS assay to test for compound auto fluorescence at 535 nm (green) in HEK293 cell free culture (AID 720682). The essentials: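 Green-channel intensity (Ex/Em 485/535 nm) was recorded from compound-treated wells containing only DMEM with 10% FBS. Fluorescein provided the equivalency standard.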
The nature of test [4]: qHTS assay to test for compound auto fluorescence at 590 nm (red) in HEK293 cell free culture (AID 720683). The method, boiled down:
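Cell-free wells of DMEM with 10% FBS received compound, and intrinsic fluorescence was read at excitation/emission 540/590 nm. Values expressed as equivalence to Rose Bengal sodium.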

Test [5] is described as follows: qHTS assay to test for compound auto fluorescence at 590 nm (red) in HepG2 cell free culture (AID 720684). The essentials:
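Compounds are added to culture medium (MEM, 10% FBS) lacking cells, then fluorescence is read at excitation 540 nm, emission 590 nm, with Rose Bengal sodium as the equivalency standard.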

A short description of test [6]: qHTS assay to test for compound auto fluorescence at 460 nm (blue) in HepG2 cell free culture (AID 720685). The method, boiled down: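 Compound (23 nL) or DMSO pinned into cell-free MEM with 10% FBS; blue fluorescence read at 405/460 nm excitation/emission, expressed as auto-fluorescence equivalency to triamterene.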
Test [7] can be described thus: qHTS assay to test for compound auto fluorescence at 535 nm (green) in HepG2 cell free culture (AID 720686).
Test [8] in a line: qHTS assay to test for compound auto fluorescence at 460 nm (blue) in HepG2 cells (AID 720687). The method, boiled down: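 HepG2 cells in MEM with 10% FBS, attached overnight at 37 C, were exposed to compound or DMSO for 1 hr at 37 C, 5% CO2. Blue fluorescence was read at 405/460 nm, with triamterene as reference fluorophore.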
For test [9], the target named is Glucocorticoid receptor (Homo sapiens) (UniProt P04150). Description: qHTS assay to identify small molecule antagonists of the glucocorticoid receptor (GR) signaling pathway (AID 720692; active means well fitted inhibition curve with a large enough effect in the signal ratio in the repeat runs, not every such curve was filed as active; the % refers to the signal ratio). The essentials:
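HeLa GR-bla cells; cmpd + dex 5 nM final, 18 h 37 C; LiveBLAzer B/G FRET substrate 2 h RT; fluorescence intensity read. Antagonist mode, qHTS.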

Test [10] is described as follows: qHTS assay to identify small molecule antagonists of the glucocorticoid receptor (GR) signaling pathway - cell viability counter screen (AID 720693). Further: nearly all actives have a fitted effect of over 55% in size.
The nature of test [11]: qHTS assay for identifying genotoxic compounds that show differential cytotoxicity against isogenic chicken DT40 cell lines with known DNA damage response pathways - wild type cell line (AID 743012). Further: nearly all actives have a fitted effect of over 60% in size. The method, boiled down: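 Wild type DT40, 300 cells/well, ~0.5 h settle at 37 C/5% CO2; compounds in DMSO added by pintool; 40 h at 37 C/5% CO2; CellTiter-Glo, 30 min RT; luminescence.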

Test [12] is described as follows: qHTS assay for identifying genotoxic compounds that show differential cytotoxicity against isogenic chicken DT40 cell lines with known DNA damage response pathways - Rev3 mutant cell line (AID 743014). Further: nearly all actives have a fitted effect of over 55% in size.
Test [13] can be described thus: qHTS assay for identifying genotoxic compounds that show differential cytotoxicity against isogenic chicken DT40 cell lines with known DNA damage response pathways - Rad54/Ku70 mutant cell line (AID 743015). Further: nearly all actives have a fitted effect of over 60% in size.
Test [14] is described as follows: qHTS assay to identify small molecule antagonists of the androgen receptor (AR) signaling pathway - cell viability counter screen (AID 743033; further: nearly all actives have a fitted effect of over 45% in size).
The nature of test [15]: qHTS assay to identify small molecule antagonists of the androgen receptor (AR) signaling pathway using the MDA cell line - cell viability counter screen (AID 743041; further: nearly all actives have a fitted effect of over 45% in size; further: potency means the concentration at half of the fitted maximal effect). The method, boiled down:
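Same-well cytotoxicity was assessed by CellTiter-Fluor in MDA-kb2 AR-luc cells after 16 h of compound treatment under R1881 agonism.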

For test [16], the target named is Androgen receptor (Homo sapiens) (UniProt P10275). Nature of the test: qHTS assay to identify small molecule antagonists of the androgen receptor (AR) signaling pathway (AID 743035; active means well fitted inhibition curve with a large enough effect in the signal ratio in the repeat runs, not every such curve was filed as active; the % refers to the signal ratio). The essentials:
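Fluorescence from a beta-lactamase FRET substrate (LiveBLAzer B/G, 2 h, room temperature) measured inhibition of R1881-stimulated signaling in GeneBLAzer AR-UAS-bla HEK293 cells exposed to compound for 16 h at 37C.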

For test [17] the target is unchanged. Nature of the test: qHTS assay to identify small molecule agonists of the androgen receptor (AR) signaling pathway (AID 743036; active means well fitted activation curve with a large enough effect in the signal ratio in the repeat runs, with a control signal flat, not every such curve was filed as active; the % refers to the signal ratio). The essentials:
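Cell-based FRET reporter assay: HEK293 line with a UAS-beta-lactamase construct, compounds added in DMSO, 16 h exposure at 37C, then 2 h substrate step at room temperature and fluorescence intensity read.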

Test [18] has the same target. Description: qHTS assay to identify small molecule agonists of the androgen receptor (AR) signaling pathway using the MDA cell line (AID 743040; further: nearly all actives have a fitted effect of over 20% in size). The method, boiled down:
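Human breast carcinoma MDA-kb2 reporter cells (MMTV-luc, AR/GR elements) were treated for 16 h at 37C in 0% CO2 following a 5 h settling period. Signal was quantified by ONE-Glo luminescence.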

For test [19] the target is unchanged. Nature of the test: qHTS assay to identify small molecule antagonists of the androgen receptor (AR) signaling pathway using the MDA cell line (AID 743042; further: nearly all actives have a fitted effect of over 55% in size). The essentials: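 MDA-kb2 breast carcinoma cells carrying MMTV-luciferase (AR/GR responsive) were co-treated with compounds and the agonist R1881 for 16 h at 37C. Inhibition read as ONE-Glo luminescence; CellTiter-Fluor fluorescence measured in parallel for cytotoxicity.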

Test [20] concerns the target Glucocorticoid receptor (Homo sapiens) (UniProt P04150). Nature of the test: qHTS assay to identify small molecule agonists of the glucocorticoid receptor (GR) signaling pathway (AID 720691; active means well fitted activation curve with a large enough effect in the signal ratio in the repeat runs, not every such curve was filed as active; the % refers to the signal ratio; further: potency means the concentration at half of the fitted maximal effect). The essentials:
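Fluorescence intensity from LiveBLAzer B/G FRET substrate (2 h, room temperature) reports beta-lactamase expression driven by the glucocorticoid response element in GR-bla HeLa cells after 18 h compound exposure at 37 C.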

Chain of Glucocorticoid receptor (Homo sapiens) (P04150 whole entry, looked up): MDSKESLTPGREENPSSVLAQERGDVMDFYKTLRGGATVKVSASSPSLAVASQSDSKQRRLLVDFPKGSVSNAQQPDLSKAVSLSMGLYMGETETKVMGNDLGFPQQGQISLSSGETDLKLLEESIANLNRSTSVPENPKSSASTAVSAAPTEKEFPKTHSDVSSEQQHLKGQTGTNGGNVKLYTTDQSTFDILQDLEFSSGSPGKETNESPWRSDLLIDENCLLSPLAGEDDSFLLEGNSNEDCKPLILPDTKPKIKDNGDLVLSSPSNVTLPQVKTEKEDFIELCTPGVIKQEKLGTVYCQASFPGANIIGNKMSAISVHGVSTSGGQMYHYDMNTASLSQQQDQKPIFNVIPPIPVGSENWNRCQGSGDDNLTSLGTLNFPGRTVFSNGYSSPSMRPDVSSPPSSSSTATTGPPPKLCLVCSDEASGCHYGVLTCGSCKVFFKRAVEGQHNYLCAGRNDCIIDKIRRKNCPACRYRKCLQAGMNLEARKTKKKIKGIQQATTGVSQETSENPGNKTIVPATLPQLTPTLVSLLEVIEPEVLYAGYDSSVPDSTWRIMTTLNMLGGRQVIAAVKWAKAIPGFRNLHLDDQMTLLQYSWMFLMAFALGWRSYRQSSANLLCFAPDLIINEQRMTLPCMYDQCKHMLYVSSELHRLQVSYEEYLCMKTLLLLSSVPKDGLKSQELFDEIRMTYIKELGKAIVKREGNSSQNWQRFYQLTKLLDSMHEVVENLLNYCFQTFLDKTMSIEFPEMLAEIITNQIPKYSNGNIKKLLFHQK
Chain of Androgen receptor (Homo sapiens) (P10275 whole entry, looked up): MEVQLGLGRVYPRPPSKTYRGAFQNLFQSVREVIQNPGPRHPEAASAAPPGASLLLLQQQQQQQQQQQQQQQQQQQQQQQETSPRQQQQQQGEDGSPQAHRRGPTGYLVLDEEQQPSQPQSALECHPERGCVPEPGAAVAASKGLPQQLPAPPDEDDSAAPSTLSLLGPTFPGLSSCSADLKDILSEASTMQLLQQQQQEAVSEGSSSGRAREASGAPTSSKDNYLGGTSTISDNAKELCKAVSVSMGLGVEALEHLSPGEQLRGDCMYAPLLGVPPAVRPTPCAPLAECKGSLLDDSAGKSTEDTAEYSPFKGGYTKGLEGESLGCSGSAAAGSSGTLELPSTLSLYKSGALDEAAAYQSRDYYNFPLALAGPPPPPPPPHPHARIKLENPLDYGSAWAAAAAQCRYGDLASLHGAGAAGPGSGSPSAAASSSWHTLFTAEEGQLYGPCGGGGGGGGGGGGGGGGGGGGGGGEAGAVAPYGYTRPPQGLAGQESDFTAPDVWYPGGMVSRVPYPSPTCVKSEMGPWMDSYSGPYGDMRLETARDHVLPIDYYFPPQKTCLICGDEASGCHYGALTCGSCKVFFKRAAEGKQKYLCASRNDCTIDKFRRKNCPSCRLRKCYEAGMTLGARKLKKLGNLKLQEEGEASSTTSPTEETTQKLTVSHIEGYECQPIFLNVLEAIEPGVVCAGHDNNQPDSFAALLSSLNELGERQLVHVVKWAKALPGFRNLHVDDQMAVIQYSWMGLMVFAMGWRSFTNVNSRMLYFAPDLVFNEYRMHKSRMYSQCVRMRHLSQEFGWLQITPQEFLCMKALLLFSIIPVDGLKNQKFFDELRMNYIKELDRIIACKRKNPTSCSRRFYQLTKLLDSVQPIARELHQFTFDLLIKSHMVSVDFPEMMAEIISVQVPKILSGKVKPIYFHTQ

Take `Nc1ccc([N+](=O)[O-])c(N)c1`: the compound was called inactive in test [1], in test [2], in test [3], in [4], in [5] and in [6]. In addition, the result in test [7], in [8], in [9] and in [10] was inactive. The Potency result in test [11], in test [12], in test [13] and in test [14] was “inactive” throughout. The Potency in test [15] is 59.6 µM (active).
Consider `CC(C)NCC(O)COc1cccc2[nH]ccc12` (configuration not stated), for which the compound was classed as inactive in test [1], in [2], in test [3], in test [4], in test [5] and in test [6]. Besides, the result in test [7], in test [8], in [9], in [10], in test [17] and in test [18] was inactive. In addition, the Potency result in [11], in test [12], in test [13], in test [14], in [16] and in [15] was “inactive” in each case. In [19], the Potency result was “inactive”.
Consider `CCCCCCCCC1CCC(=O)O1` (configuration not stated), for which the compound was classed as inactive in test [1], in test [2], in test [3], in [4], in test [5] and in [6]. For the same compound, the result in test [7], in test [8] and in [10] was inactive. In test [20], the Potency was 43.6 µM (active). In addition, the Potency entry in test [11], in [12], in test [13], in [14] and in test [15] was “inactive” each time.
Consider `CCCCCCN`, for which the call in [1], in [2], in test [3], in [4], in test [5] and in test [6] was inactive. Also, the outcome in test [7], in test [8], in [9] and in test [10] was inactive. Moreover, the Potency result in [11], in test [12], in test [13] and in [14] was “inactive” in each case.
Regarding `Brc1ccc(-c2ccccc2)cc1`, the call in [1], in test [2], in [3], in [4], in [5] and in test [6] was inactive. Moreover, the call in test [7], in test [8] and in [10] was inactive. Moreover, the Potency entry in [20], in test [11], in [12], in test [14] and in test [15] was “inactive” in each case.
As for `c1ccc2nccnc2c1`, the result in test [1], in [2], in test [3], in test [4], in test [5] and in test [6] was inactive. Besides, the compound was classed as inactive in [7], in test [8] and in test [9]. Further, the Potency entry in test [11], in [12], in test [14] and in [15] was “inactive” each time.
On to `Cc1c(I)c(=O)n(-c2ccccc2)n1C`, for which the call in test [1], in test [2], in test [3], in test [4], in test [5] and in test [6] was inactive. In addition, the compound was called inactive in [7] and in test [8]. The Potency result in test [20], in test [11], in [12], in test [13], in [14] and in test [15] was “inactive” throughout.
Regarding `CC(C)c1ccc2cc(C(C)C)ccc2c1`, the compound was classed as inactive in [1], in test [2], in test [3], in test [4], in test [5] and in test [6]. Besides, the call in [7], in test [8], in test [9], in test [10], in test [17] and in test [18] was inactive. Also, the Potency entry in test [11], in [12], in test [13], in [14], in test [16] and in [19] was “inactive” each time.
